Hits are enriched below; roughly 4.7% of the tested compounds scored in any of these assays.
D1 antagonist – antagonists of human D1 dopamine receptor; activity change, negative = inhibition, % at 10 µM; HEK293 TREx D1 cells, calcium flux, dopamine EC80; stronger effect = lower value; actives 3.2% (n = 360,000); P21728; in the data active means activity change below about -30%; further: on the % scale 0 is the no-effect control and ±100 the full control effect
Target sequence (P21728 whole entry, looked up): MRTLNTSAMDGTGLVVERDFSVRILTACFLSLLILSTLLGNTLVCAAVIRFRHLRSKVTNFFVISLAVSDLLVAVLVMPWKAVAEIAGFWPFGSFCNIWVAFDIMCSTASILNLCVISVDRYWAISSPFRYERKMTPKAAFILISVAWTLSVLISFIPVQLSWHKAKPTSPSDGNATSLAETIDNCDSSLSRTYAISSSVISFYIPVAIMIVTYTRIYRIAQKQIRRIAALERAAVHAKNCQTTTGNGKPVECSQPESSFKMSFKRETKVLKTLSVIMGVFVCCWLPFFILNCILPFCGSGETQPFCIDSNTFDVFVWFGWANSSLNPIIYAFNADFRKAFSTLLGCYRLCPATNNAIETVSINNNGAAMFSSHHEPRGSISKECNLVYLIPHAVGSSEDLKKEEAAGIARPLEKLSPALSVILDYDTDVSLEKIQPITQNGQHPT
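Cells carrying a force-coupled, tetracycline-inducible human D1 receptor report calcium flux. Each well gets a 10 s baseline, compound with 180 s monitoring, then an EC80 dopamine stimulus with a second 180 s kinetic read.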
TRHR agonist – agonists of human TRH receptor. P34981. TRHR cells, calcium flux fluo-8, FDSS agonist mode. activation, % at 2 µM. actives 0.18% (n = 360,000); further: 0% is about no effect
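TRHR-expressing cells, plated overnight in medium with 10% serum, were loaded with fluo-8 calcium dye at room temperature. After a 10 s baseline, library compound was pin-added and calcium release was recorded kinetically (ex 480/em 530) as agonist response.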
TRHR enhancer – TRH receptor (human) allosteric enhancement; TRHR cells, fluo-8 calcium fluorescence, EC20 TRH enhancement; actives 0.66% (n = 360,000); AID 493056; enhancement, % at 2 µM; P34981; in the data active means enhancement above about 30%; further: 0% is about no effect
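Enhancer read-out: after compound pinning and an initial kinetic agonist-mode read, an EC20 of TRH (10 nM final) was injected and fluo-8 calcium signal (Ex 480/Em 530) followed at 1 s/cycle for 100 cycles in TRHR-expressing cells.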
D1 potentiator – enhances dopamine response at the human D1 receptor; P21728; HEK293 TREx D1 cells, calcium flux, dopamine EC20 potentiation; potentiation, % at 10 µM; actives 0.036% (n = 360,000); in the data active means potentiation above about 30%; further: 0% is about no effect
D1 ag – human D1 receptor agonism | P21728 | HEK293 T-REx D1 cells, calcium flux, agonist mode | activation, % at 2 µM | actives 1% (n = 360,000); further: 0% is about no effect
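Agonism was scored from calcium flux recorded over 180 s (1 read/s) after pintool compound addition, following a 10-cycle baseline. Cells were inducible force-coupled HEK293 TREx D1, plated overnight at 30 C and loaded with no-wash calcium dye.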
The depositor's hits bear a star; · = no result given. Unless noted, no stated cut-off is given here; in the data, active means activation above about 30%; inactive means the rest.

SMILES	D1 antagonist	TRHR agonist	TRHR enhancer	D1 potentiator	D1 ag
O=C(Cc1ccccc1)N/N=C/c1cc2c(cc1Cl)OCO2	-40.2*	-0.1	11.7	-11.0	16.0
CCOC(=O)C1(Cc2cccc(Cl)c2)CCCN(C(=O)c2cn[nH]c2)C1 (configuration not stated)	-0.6	-2.2	14.9	-0.6	-0.1
COc1cccc(CCNc2ncnc3c2nnn3C)c1	·	-0.1	-1.2	1.8	11.8
O=C(NCc1cccs1)C1CCCN(S(=O)(=O)c2cnc[nH]2)C1 (configuration not stated)	-2.5	0.3	6.8	·	4.2
Cc1cc(C(=O)CSc2nnc3c(Cl)cc(Cl)cn23)c(C)n1C	-31.0*	0.5	-3.5	2.6	0.6
CCOCCCn1c(SCC(=O)Nc2ccccc2Cl)nc2c(oc3ccccc32)c1=O	-12.0	0.0	-3.8	-5.2	-0.7
FC(F)(F)c1ccccc1NC(=S)Nn1cnnc1	-16.5	1.0	-0.9	-1.6	3.3
O=C(Nc1nnc(N2CCCCCC2)s1)c1cc(-c2ccc(Br)cc2)on1	-47.6*	0.5	0.2	-0.3	0.2
O=C(Cn1cc(C(=O)c2cccs2)c2ccccc21)Nc1ccc(Br)cc1	-11.5	-0.4	2.7	-9.6	1.4
CCc1ccc(NS(=O)(=O)c2[nH]ncc2C(=O)OC)cc1	-37.5*	-0.3	11.4	0.0	0.3
COc1ccc(NC2=C(C(C)=O)C(c3ccc(OC)c(OC)c3)C(C(C)=O)C(C)(O)C2)cc1 (configuration not stated)	-85.9*	-0.2	0.6	4.5	-0.4
O=C(NCC(O)c1ccc([N+](=O)[O-])cc1)Nc1ccccc1 (configuration not stated)	-0.5	-0.7	-6.1	-0.5	5.0
Cc1ccc(S(=O)(=O)c2nc(S(=O)(=O)c3ccccc3)sc2NCCCOC(C)C)cc1	4.1	2.2	1.3	-0.7	4.1
CC(C)NS(=O)(=O)c1ccc(Oc2ncc(C(F)(F)F)cc2Cl)cc1	-26.3	0.7	-2.2	-6.9	21.6
O=C(NCc1ccc(Cl)cc1)c1ccc(OCC2CCCO2)cc1 (configuration not stated)	-14.0	-0.1	-4.7	-4.7	3.7
COc1ccc(C(=O)c2sc(Nc3ccccc3)nc2N)cc1	12.5	0.8	8.5	-2.2	4.3
O=C(O)c1ccc(N/N=C/c2ccc(OC(=O)c3cccc(Cl)c3)cc2)cc1	-35.9*	1.2	-0.5	-6.8	37.0*
Cc1cc(C)nc(NS(=O)(=O)c2ccc(NC(=O)COc3ccc(Cl)cc3C)cc2)n1	-48.6*	-0.2	13.0	-1.6	-0.7
CC/C(=N\NC(=S)Nc1cccc(C)c1)c1ccccc1	1.4	-0.1	-4.0	-5.3	4.2
COc1cc(/C=C2\SC(=O)NC2=O)ccc1Oc1cnccn1	-40.8*	1.0	-3.3	-0.1	-0.6
CC(C(=O)OCC(=O)Nc1ccc2c(c1)OCO2)N1C(=O)c2ccccc2C1=O (configuration not stated)	-4.5	-1.0	4.9	-5.5	21.7
COc1ccc(C(=O)NNC(=O)C(=O)NC2CCCCC2)cc1	-46.5*	0.2	12.1	-7.1	4.2
O=C(CCn1c(=O)c2ccccc2n(CC(=O)Nc2cccc(F)c2)c1=O)NCCc1ccccc1	-14.6	-1.1	2.7	5.0	1.0
CC(=O)Nc1ccc2nc(SCCOc3ccccc3)sc2c1	-8.0	0.4	4.3	-1.6	1.4
Cc1cc(/C=C2\NC(=S)N(C)C2=O)ccc1N1CCCC1	-45.2*	141.9*	32.4*	6.8	330.8*
SMILES	D1 antagonist	TRHR agonist	TRHR enhancer	D1 potentiator	D1 ag
COc1ccc(S(=O)(=O)N2CCN(Cc3nc4ccc(C)cc4o3)CC2)cc1OC	0.3	-0.3	-1.0	0.4	-0.3
CCCCCCn1c(=O)[nH]c2nc3cc(N)c(C)cc3nc2c1=O	-6.5	-0.8	22.6	-1.4	294.5*
Cc1ccccc1C(=O)NNC(=O)/C=C\C(=O)O	-1.7	-0.5	-9.7	-0.8	2.4
CC1CCN(S(=O)(=O)c2ccc3c(c2)N(CC(=O)NCCN(C)C)C(=O)CS3)CC1	16.4	-0.3	-9.2	-0.7	-0.1
COc1ccccc1NS(=O)(=O)c1ccc2c(c1)NC(=O)C(C)S2 (configuration not stated)	0.9	0.2	-10.1	-3.9	31.5*
CCOc1ccc(C2N(c3ccc(OC)cc3)C(=O)C3CCCN32)cc1OC (configuration not stated)	5.2	0.0	-15.6	·	1.4
CC(=O)c1ccc(NC(=O)c2nc(-c3ccccc3)n(-c3ccccc3Cl)n2)cc1	-8.1	-0.1	0.7	-2.4	3.2
CCOc1ccc(NC(=O)COc2ccc(S(=O)(=O)NC3CCCCC3)cc2)cc1	1.4	-0.9	-3.8	-4.8	-1.0
CCCCCC(=O)N/N=C/c1cc(Br)c(O)c(OC)c1	-38.5*	-0.4	-7.0	-4.5	4.3
COc1ccc(/C=C/CN2CCN(CCc3ccccc3)C(CCO)C2)cc1 (configuration not stated)	-0.4	0.3	38.6*	-4.5	5.7
CC(C)c1cnc2c(c1SCc1cccc(F)c1)c(=O)n(C)c(=O)n2C	10.3	-0.2	1.2	5.1	3.3
COc1ccccc1NC(=O)Cn1c(=O)n(Cc2ccco2)c(=O)c2oc3ccccc3c21	1.0	-0.9	-0.2	-3.6	0.4
CCOc1cc(C(=S)N2CCOCC2)ccc1OS(=O)(=O)c1ccc(NC(C)=O)cc1	-33.1*	0.5	-3.0	-4.8	6.7
CN(c1ccc(C(=O)N2CCOCC2)cc1)S(=O)(=O)c1ccc(Cl)cc1	-6.6	-0.1	-3.9	-0.8	5.9
c1ccc(CNc2ncnc3c2cnn3-c2ccccc2)cc1	-3.5	0.0	6.5	-3.7	2.7
Cc1nn(-c2ccc(F)cc2)c(-n2cccc2)c1C(=O)NCCCN1CCN(c2cccc(Cl)c2)CC1	-33.0*	0.2	2.1	-3.6	6.2
CCOC(=O)c1c(C)oc2nc(C)nc(NCC3CCN(Cc4ccc(Cl)cc4)CC3)c12	-15.0	-0.3	8.9	1.4	0.3
O=C1CN(C(=O)COc2ccc(Br)cc2F)c2ccccc2N1	-33.9*	-0.2	8.3	-3.2	0.3
CCN1CCN(CCCNC(=O)C2CCCN(c3nc4c(C)cc(C)cc4s3)C2)CC1 (configuration not stated)	-35.0*	0.5	4.0	-9.4	-0.7
Cc1cc(C)c(C(=O)CC(=O)c2ccccc2Cl)c(O)c1	1.9	0.3	7.0	6.2	8.1
Cc1ccc(O)c(C(CC(=O)NCC2(c3ccccc3)CCCC2)c2ccccc2)c1 (configuration not stated)	-7.3	-0.7	5.8	-7.8	5.7
COc1ccc(NC(=O)c2oc3ccccc3c2NC(=O)C23CC4CC(CC(C4)C2)C3)c(OC)c1	6.6	-0.1	10.7	1.8	5.2
C=Cc1ccc(CSc2nc(-c3ccccc3Cl)nc3c2Cc2c(CO)cnc(C)c2O3)cc1	4.3	0.4	4.1	-0.2	2.9
Cc1nc(N2CCCC2)c2nnn(Cc3ccccc3Cl)c2n1	2.9	-0.4	2.1	1.3	1.1

Bioassay records deposited in PubChem by National Center for Advancing Translational Sciences (NCATS).
